Experimental findings from PubChem BioAssay AID624115 (Johns Hopkins Ion Channel Center, 2012) are described below.

Structures are written as SMILES. In all, about 4,000 compounds went through this assay and about 350 (8.8%) were called active.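 The calls were made as follows: active = calcium fluorescence ratio at least three times the spread of buffer wells, meaning a non-specific response in parental cells; inactive = the rest.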 The list is a sample of the results.

This assay can be described thus: calcium response in parental HEK293 cells, primary screen, counter-screen for MrgX1 agonist project, cell-based, Fluo-4 calcium flux, duplicate, agonist mode (AID 624115). To be noted: parental HEK293, Fluo-4 calcium fluorescence (FDSS), at 10 µM; stronger effect = higher value. A general note: Counterscreens check selectivity or assay interference.
For the compound `CCCCC(=O)NNC(=S)NC(=O)C(c1ccccc1)c1ccccc1`, the fluorescence ratio F(max-min)/F0 entry was “inactive”.
Then `C=CCNC(=O)c1csc(-c2ccccc2)n1`, with “inactive”; and `O=C(CN1CCN(c2ccc(Cl)cc2)CC1)N1CCCC1`, with “inactive”.
Turning to `Cc1cccc(NC(=O)COc2ccccc2C)n1`, the fluorescence ratio F(max-min)/F0 result was “inactive”.
For the compound `COc1ccc(C(=O)NC(=S)NC2CCCCC2)cc1`, the fluorescence ratio F(max-min)/F0 result was “inactive”.
For `COc1ccc(C(=O)CSc2n[nH]c(N)n2)cc1` the value was “inactive”; for `Fc1ccc2[nH]c3c(N4CCSCC4)ncnc3c2c1`, 51.9 (active); for `Cc1ccc(-c2nn(C(C)(C)C)c3ncnc(N)c23)cc1`, “inactive”.
Turning to `Cc1nc2ccccc2cc1OCc1ccc(F)cc1`, the fluorescence ratio F(max-min)/F0 was 45.3 (active).
For `Cc1ccc2cc(/C=N/Nc3ccc(C(=O)O)cc3)c(Cl)nc2c1`, the fluorescence ratio F(max-min)/F0 entry was “inactive”.
As to `CC(C)CC(=O)NC(=S)NNC(=O)c1cccc([N+](=O)[O-])c1`, the fluorescence ratio F(max-min)/F0 was 53 (active).
For `Cc1c(C(=O)N2CCN(c3ccc(F)cc3)CC2)oc2c1C(=O)CCC2` the value was “inactive”; for `COc1ccccc1N(CC(=O)N1CCCCC1)S(=O)(=O)c1ccccc1`, 78.4 (active); for `c1ccc(-c2[nH]ncc2-c2nc3ccccc3[nH]2)cc1`, “inactive”.
Then `CCS(=O)(=O)c1ccc2c(c1)N(S(=O)(=O)c1ccccc1)CC(C(=O)O)O2` (stereo not given), with “inactive”; and `Cc1cccc(Cn2cnc3c(N)c(C)c(C)cc32)c1`, with “inactive”; and `COc1ccc(S(=O)(=O)N2CCOCC2)c(C)c1C`, with “inactive”.
Then `O=C(CSc1nncn1-c1cccnc1)N1CCOCC1`, with “inactive”; and `CCOC(=O)N1CCN(C(=O)COCc2cc(-c3ccc4c(c3)OCO4)on2)CC1`, with “inactive”; and `CC(=O)N(C1=C(Cl)C(=O)c2ccccc2C1=O)c1ccc(C(=O)O)cc1`, with “inactive”.
Regarding `CCOc1ccc2nc(/N=C/c3nc(-c4ccccc4)oc3O)sc2c1`, the fluorescence ratio F(max-min)/F0 was 114 (active).
Then `O=C(c1ccc(OC2CCN(C(=O)c3cccnc3)CC2)cc1)N1CCCCCC1`, with “inactive”; and `O=C(c1cccs1)C1C(c2ccc(Br)cc2)NC(=S)NC1(O)C(F)(F)F` (stereo not given), with “inactive”.
In the case of `O=C(Nc1ccccc1Cl)N1CCN(c2ccc3nncn3n2)CC1`, the fluorescence ratio F(max-min)/F0 entry was “inactive”.
`COc1ccc(S(=O)(=O)N2CCN(C(=O)NC3CCCCC3)CC2)cc1`: the fluorescence ratio F(max-min)/F0 entry was “inactive”.
Turning to `COc1ccc(C(=O)NC(=S)NNC(=O)c2c(-c3ccccc3)noc2C)cc1`, the fluorescence ratio F(max-min)/F0 is 108 (active).
Then `O=C(CCN1CCc2ccccc2C(O)(c2ccccc2)C1)c1ccc2c(c1)OCCO2` (stereo not given), with “inactive”; and `Cc1ccc(Nc2nc(-c3ccc(O)cc3O)cs2)nc1`, with “inactive”.
For `CCCCCCCCCCOC(=O)Cn1c(COc2ccc(C)cc2)[n+](C)c2ccccc21` the value was “inactive”.
Then `CN(CC(=O)Nc1ccccc1Cl)C(=O)COc1cccc2c1OC(C)(C)C2`, with “inactive”; and `COc1ccc(-c2cc(C(F)(F)F)nc(S(C)(=O)=O)n2)cc1OC`, with “inactive”.
Consider `CCC1CCCCN1CCNC(=O)c1[nH]c(C)c(C(C)=O)c1C` (stereo not given), for which the fluorescence ratio F(max-min)/F0 result was “inactive”.
For `Cc1ccc2c(c1)c1ncnc(N3CCc4ccccc4C3)c1n2C` the value was “inactive”.
Take `CCC(C)c1ccccc1N1CC(C(=O)N2CCN(S(=O)(=O)c3ccc(F)cc3)CC2)CC1=O` (stereo not given): the fluorescence ratio F(max-min)/F0 result is “inactive”.
Take `CCc1cc(=O)oc2cc(C)cc(OCC(=O)N3CCC[C@@H]3C(=O)O)c12`: the fluorescence ratio F(max-min)/F0 entry was “inactive”.
Then `O=S(=O)(c1ccc2ccccc2c1)N1CCN(S(=O)(=O)N2CCOCC2)CC1`, with “inactive”.
Regarding `COCC(C)NC(=O)c1ccc(Cl)c(Cl)c1` (stereo not given), the fluorescence ratio F(max-min)/F0 result is “inactive”.
Then `COC(=O)c1c(NC(=O)c2c(Cl)cnn2C)sc(C)c1C`, with “inactive”; and `Cc1c(C(=O)N2CCCc3ccccc32)sc2nc(-c3ccccc3)cn12`, with “inactive”.
Then `Cc1nccn1CCC1CCCCN1C(=O)CCc1nnc(-c2ccsc2)o1` (stereo not given), with “inactive”.
For `O=C1C(=O)N(CC2COc3ccccc3O2)c2ccccc21` (stereo not given) the value was 64.3 (active); for `Cc1cccc(NC(=O)C(C)N2C(=O)C3C4CC(C(Br)C4Br)C3C2=O)c1` (stereo not given), 94.8 (active); for `C=CCNC(=O)c1cc(-c2ccccc2O)on1`, “inactive”.
Consider `S=C(NCc1ccc(Cl)cc1)NC12CC3CC(CC(C3)C1)C2`, for which the fluorescence ratio F(max-min)/F0 result is “inactive”.
With `Cc1[nH][nH]c(=O)c1C(c1ccc(-c2ccc(Cl)cc2)o1)c1c(C)[nH][nH]c1=O`, the fluorescence ratio F(max-min)/F0 is 48.2 (active).
Regarding `CC(=O)OC(C)C[N+](C)(C)C` (stereo not given), the fluorescence ratio F(max-min)/F0 is 98.8 (active).
Take `CCc1nnc(NC(=O)CSc2nc3c(c(=O)n2-c2ccccc2OC)SCC3)s1`: the fluorescence ratio F(max-min)/F0 result was “inactive”.
Turning to `COC(=O)Cc1cc(=O)n(-c2nc3ccccc3s2)[nH]1`, the fluorescence ratio F(max-min)/F0 result is “inactive”.
Then `Cc1cc(Nc2cc(N3CCN(C)CC3)nc(Sc3ccc(NC(=O)C4CC4)cc3)n2)n[nH]1`, with “inactive”; and `CCc1ccc2nc3sc(C(=O)Nc4nnc(CC)s4)c(N)c3cc2c1`, with 47 (active); and `Cc1ccc2nc(Nc3ccccc3)cc(C)c2c1`, with “inactive”.
For `COc1cc(C(F)(F)F)nc2c(Br)c(C(C)(C)C)nn12` the value was “inactive”; for `O=c1cc(CSc2ccccn2)nc(N2CCN(c3ccccc3)CC2)[nH]1`, “inactive”.
Consider `CC(C)(C)Nc1c(-c2cccs2)nc2ccccn12`, for which the fluorescence ratio F(max-min)/F0 entry is “inactive”.
Then `Cc1nn(-c2ccccc2)c2c1C(c1ccc(F)cc1)C(C#N)=C(N)O2` (stereo not given), with “inactive”.
